Structures are written as SMILES. Compounds without any hit were thinned out: in the full panel of roughly 83,000, 20% have a hit.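 Growth was measured after 48 h exposure to one concentration of compound in 96-well plates. Values under 10 count as active.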 Unmarked numbers belong to inactive results. Active and inactive are the calls of the source.

In this assay the test system is UACC-62 melanoma. Nature of the assay: NCI-60 one-dose screen, 48 h (100 = growth as untreated, 0 = no growth, -100 = all killed). The settings on record: 10 µM unless noted.
`O=C(Cn1c2c(sc1=O)[C@H]1[C@@H](O)[C@@H](O)[C@H](O)[C@@H]1CS2)N1CCOCC1`: the growth was 101%.
The result for `COc1ccc(NC(=O)Cn2c3c(sc2=O)[C@H]2[C@@H](O)[C@@H](O)[C@H](O)[C@@H]2CS3)cc1` reads 99.8%; that for `Cc1cc2nc3c4ccccc4n(CCCN(C)C)c3nc2cc1C`, -90.4% (active).
The result for `CN(C)c1ccnc(CNCCSC2(c3ccc(C(F)(F)F)cc3)c3ccccc3C=Cc3ccccc32)c1` reads 2.63% (active).
Consider `COCOc1ccc2c(=O)c(C)c(C(=O)N[C@@H](Cc3ccccc3)C(O)C(=O)NCCc3ccc(OC)cc3)oc2c1` (stereo partly specified), for which the growth is 102%.
The value for `Cc1cc2nc3c4ccccc4n(CC4=NCCN4)c3nc2cc1C` was -91.2% (active).
The result for `Cn1cc(-c2nc(N)nnc2-c2c[nH]c3ccc(F)cc23)c2cccnc21` reads 29.8%; that for `COc1ccc(N2N=C(c3ccc4c(c3)OCO4)CC2c2cccc(NC(=O)CCNS(=O)(=O)c3ccc(Cl)cc3)c2)cc1` (stereo unspecified), 39.5%.
Take `Cc1nc(Nc2ccccn2)sc1C(=O)CC(SCC(=O)Nc1ccc(Cl)cc1)c1ccccc1F` (stereo unspecified): the growth was -10.6% (active).
In the case of `CN(C)CCn1c2ccccc2c2nc3cc(C(F)(F)F)ccc3nc21`, the growth is 44.8%.
On to `S=C(Nc1ccccc1)Nc1ccc(OCc2nc3ccccc3[nH]2)cc1`, for which the growth is 33.6%.
